Measurements from PubChem BioAssay (Tox21).
Records with an inconclusive call do not appear. Unmarked numbers belong to inactive results. Activity calls are given as the source filed them. Calls follow the shape of the dose curve; as a rule, active = well fitted cell-killing curve with a large enough effect in the repeat runs; inconclusive = weak or mixed curves, or effect the other way; inactive = no such curve, though single readings can be large or run the other way.

Assay: qHTS assay to identify small molecule agonists of the estrogen receptor alpha (ER-alpha) signaling pathway in the presence of an antagonist - cell viability counter screen (AID 1259386);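 also: cells exposed to compounds for 22 h at 37 °C before the viability read; nearly all actives have a fitted effect of over 30% in size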
Settings: VM7Luc4E2 viability, CellTiter-Fluor fluorescence, 22 h; series mostly up to 92.4 µM; activity change, negative = cytotoxicity: at the top concentration
Excerpt: National Center for Advancing Translational Sciences [NCATS]
NIH Chemical Genomics Center [NCGC]
U.S. Environmental Protection Agency [EPA]
National Institutes of Environmental Health Sciences [NIEHS]
National Toxicology Program [NTP]
U.S. Food and Drug Administration [FDA]
Estrogen receptor (ER), a member of nuclear hormone receptor plays an important role in development, metabolic homeostasis and reproduction. Two subtypes of ER, ER-alpha and ER-beta, have similar expression patterns with some uniqueness in both types. Endocrine disrupting chemicals (EDCs) and their interactions with steroid hormone receptors like ER causes disruption of normal endocrine function. Therefore, it is important to understand the effect of environmental chemicals in ER signaling pathway. For identifying ER agonists, VM7Luc4E2 cell line has been used in the current assay.
VM7Luc4E2 cell line (provided by Denison MS, University of California) endogenously expresses full-length ER-alpha and is stably transfected with a plasmid containing four estrogen responsive elements (ERE) upstream of a luciferase reporter gene. This current screening for measuring luciferase reporter gene activity using VM7Luc4E2 cells against Tox21 10K library collection is a confirmation study on agonist mode screening in presence of ER-antagonist (ICI-182,780) at 10.0nM final concentration. The cytotoxicity of the compounds was tested in parallel by measuring the cell viability using CellTiter-Fluor assay system (Promega, Madison, WI) in the same wells.
Tox21 Assay Protocol Summary:
VM7Luc4E2 cells were cultured in phenol red free assay medium containing 10% charcoal stripped FBS for 5 days prior to the assay. The cells were dispensed at 4,000 cells in 4uL of assay medium per well into white wall/solid-bottom 1536-well plates (Corning Life Sciences, Corning, NY) using a Multidrop Combi (Thermo Fisher Scientific Inc., Waltham, MA) dispenser. After the assay plates were incubated at 37C and 5% CO2 for 24hr, 1uL of 10.0nM (final concentration) ICI-182,780 or assay buffer was added using two separate tips of Flying Reagent Dispenser (FRD, Aurora Discovery, San Diego, CA). Then 23nL of compounds dissolved in DMSO at 15 concentrations and positive controls or DMSO only was transferred to the assay plates by a Pintool station (Wako, San Diego, CA). The assay plates were incubated at 37C and 5% CO2 for 22hr. After 21hr incubation at 37C, 1uL/well CellTiter-Fluor reagent (Promega Corporation, Madison, WI) was added to each well using FRD and after 1hr incubation at 37C and 5% CO2, the fluorescence signal was measured on ViewLux plate reader (PerkinElmer, Shelton, CT).
% is scaled to controls: 0 for no effect and ±100 for the full control effect; potency is read from the fitted curve at half-maximal effect.

| SMILES | activity change, negative = cytotoxicity | Potency |
| --- | --- | --- |
| COP(=S)(NC(C)C)Oc1ccc(C)cc1[N+](=O)[O-] (stereo not given) | -5.04% |  |
| COP(=S)(OC)Oc1nc(Cl)c(Cl)cc1Cl | -0.273% |  |
| O=[N+]([O-])C(Br)Br | 1.45% |  |
| COC(=O)c1ccccc1S(=O)(=O)NC(=O)Nc1nc(C)nc(OC)n1 | 0.126% |  |
| CCOP(=S)(OCC)Oc1cc(C)nc(N(CC)CC)n1 | -0.956% |  |
| c1csc(-c2ccc(-c3cccs3)s2)c1 | 0.56% |  |
| COP(=S)(OC)Oc1ccc([N+](=O)[O-])c(C)c1 | -14.1% |  |
| C#CC1(O)CCCCC1 | 0.0719% |  |
| O.O.O.O.O.O.O=S(=O)([O-])[O-].[Ni+2] | -5.41% [at 42.5 µM] |  |
| C=CC(=O)[O][Sn]([CH2]CCC)([CH2]CCC)[CH2]CCC |  | 10.9 µM (active) |
| CNN | -1.58% |  |
| C#CCO | 1.85% |  |
| CC[C@H](C)[C@H]1O[C@]2(C=C[C@@H]1C)C[C@@H]1C[C@@H](C/C=C(\C)[C@@H](O[C@H]3C[C@H](OC)[C@@H](O[C@H]4C[C@H](OC)[C@@H](NC)[C@H](C)O4)[C@H](C)O3)[C@@H](C)/C=C/C=C3\CO[C@@H]4[C@H](O)C(C)=C[C@@H](C(=O)O1)[C@]34O)O2 |  | 27.3 µM (active) |
| C1=CCC=C1 | 0.474% |  |
| O=NN(CCO)CCO | -8.42% |  |
| CCC[CH2][Sn]([CH2]CCC)([CH2]CCC)[O][Sn]([CH2]CCC)([CH2]CCC)[CH2]CCC |  | 0.475 µM (active) |
| CC(=O)[O-].CC(=O)[O-].[Co+2] | -1.93% |  |
| [F][Sn]([c]1ccccc1)([c]1ccccc1)[c]1ccccc1 |  | 10.9 µM (active) |
| CCOC(=O)CCN(SN(C)C(=O)Oc1cccc2c1OC(C)(C)C2)C(C)C | 1.42% |  |
| CC#C[C@]1(O)CC[C@H]2[C@@H]3C[C@H](C)C4=CC(=O)CC[C@]4(C)[C@H]3CC[C@@]21C | -1.46% [at 42.5 µM] |  |

| SMILES | activity change, negative = cytotoxicity | Potency |
| --- | --- | --- |
| Oc1ccc(Cl)c(Cl)c1 | -0.186% |  |
| CCC(C)c1cccc(C(C)CC)c1O (stereo not given) | -6.5% |  |
| CCOP(=S)(OCC)SC(CCl)N1C(=O)c2ccccc2C1=O (stereo not given) | -3.51% |  |
| COC(=O)/C=C(\C)OP(=O)(OC)OC | 1.38% |  |
| CCN(CC)CCN1C(=O)CN=C(c2ccccc2F)c2cc(Cl)ccc21 | -7.93% [at 42.5 µM] |  |
| C=CCBr | 4.26% |  |
| Nc1nc(N)nc(Cl)n1 | -0.219% |  |
| [O]=[Cr][O][Cr]=[O] | 2.8% |  |
| CSC1=N[C@@](C)(c2ccccc2)C(=O)N1Nc1ccccc1 |  | 54.5 µM (active) |
| N#Cc1c2ccccc2cc2ccccc12 | 14.8% |  |
| Cc1ccc([N+](=O)[O-])[c]2c1[O][Hg]2 |  | 29.8 µM (active) |
| CCOP(=O)(OCC)Oc1nc(Cl)c(Cl)cc1Cl | 5.74% |  |
| CC(C)=CC1C(C(=O)OC(C#N)c2cccc(Oc3ccccc3)c2)C1(C)C (stereo not given) | 3.36% |  |
| Cc1nn(-c2cc(NS(C)(=O)=O)c(Cl)cc2Cl)c(=O)n1C(F)F | 0.97% |  |
| CCCC[N+]1(C)CCCC1 (tested in a mixture with another compound) | 2.47% |  |
| CC1CCCC1 | 2.1% |  |
| CN/C(=N\[N+](=O)[O-])NCc1cnc(Cl)s1 | -1.84% |  |
| Cc1c([N+](=O)[O-])cc2c(c1[N+](=O)[O-])C(C)(C)CC2(C)C | 3.88% |  |
| Oc1ccc([C@H]2CNCc3c2ccc(O)c3O)cc1O |  | 26.6 µM (active) |
| CC(C)c1c(CN(C)C(C)Cc2ccccc2)n(C)n(-c2ccccc2)c1=O (stereo not given) | 1.24% [at 42.5 µM] |  |
